Laboratory results: PubChem BioAssay AID651564 (Sanford-Burnham Center for Chemical Genomics, 2012)
Some of the results follow. Values without a mark were called inactive. Activity calls are given as the source filed them. Rule as the data show it: active = IC50 below about 80 µM; inactive = the rest.

Experiment: fluorescent counter-screen in isolated mitochondria, dose response, counter-screen for MPTP inhibitor project, biochemical, fluorescence, uHTS hits (AID 651564)
Details: isolated mitochondria counterscreen, fluorescence read-out
For CCCC(C(=O)OCCN(CC)CC)(c1ccccc1)c1ccccc1, the IC50 was 77.1 µM (active). In the case of C[C@@H](CN1CCC[C@H]1CN1C(N)=NC[C@@H]1Cc1ccccc1)N1C[C@@H](Cc2ccccc2)N(CCCC2CCCC2)C1=N, the IC50 is reported as 16.3 µM (active). Work on Cc1ccc(-c2noc(CCC(=O)Nc3ccccc3N3CCN(C)CC3)n2)cc1 yielded an IC50 of over 80 µM. For NC[C@H](Cc1ccccc1)NCCc1cc(C(F)(F)F)cc(C(F)(F)F)c1, the IC50 was 52.7 µM (active). For Cc1cc(C)c(NC(=O)C[N+](C)(C)CC(O)COc2cccc3ccccc23)c(C)c1 (stereo not drawn), the IC50 was 47.5 µM (active). With O=C(Nc1cccc(-c2cccc(Cl)c2)c1)C1CCN(C2CCC2)CC1 the IC50 was 33.6 µM (active). FC(F)(F)COc1nc(N2CCCCC2)nc(N2CCNCC2)n1 gave an IC50 of over 80 µM. Work on CN(C)Cc1ccccc1C1(O)c2ccccc2CSc2ccccc21 (stereo not drawn) yielded an IC50 of over 80 µM. Work on Cc1ccc2c(c1)C1CN(C)CCC1N2S(=O)(=O)c1ccc(Oc2ccc([N+](=O)[O-])cc2)cc1 (stereo not drawn) yielded an IC50 of over 80 µM. COc1ccc(/C=C(/CC(=O)Nc2ccc(C)cc2)c2nc3ccccc3s2)cc1 gave an IC50 of over 80 µM. With Brc1ccc(CSc2ccc(-c3ccco3)nn2)cc1 the IC50 was over 80 µM. With O=C(c1ccc(Cl)cc1)c1ccc(OCC(O)CN2CCCCC2)cc1 (stereo not drawn) the IC50 was 34.8 µM (active). CC1(C)CC(=O)c2sc(N)nc2C1 gave an IC50 of over 80 µM. With Cc1nn(Cc2ccccc2)c2c1C(c1ccccc1)C(C#N)=C(N)O2 (stereo not drawn) the IC50 was 69.8 µM (active). O=C(Nc1cccc(C(F)(F)F)c1)c1ccc(N2CCNCC2)c([N+](=O)[O-])c1 showed an IC50 of over 80 µM. In the case of CCCC[C@@H]1CN=C(N)N1CCc1cc(C(F)(F)F)cc(C(F)(F)F)c1, the IC50 is reported as 28.5 µM (active). Molecule CCCCOc1ccc(CSC(=N)N)cc1[N+](=O)[O-] has an IC50 of over 80 µM. In the case of CCCCc1nc(NCCN)c(C#N)c2c1CSC(C)(C)C2, the IC50 is reported as over 80 µM.
